# Reference: PubChem BioAssay (NCATS)
# A number with no mark means an inactive call. Results filed as inconclusive are left out. Where a call stands in place of a potency, no number is given. The source made the active and inactive calls. Unless noted, calls come from the whole dose curve; as a rule, active = well fitted curve in the direction sought with a large enough effect; inconclusive = small, poorly fitted or top-dose-only effect, or another doubt; inactive = no such curve, though single readings can be large; an effect the other way counts as inactive or inconclusive.
# How the values were obtained:
# [1] = AP1 Signaling Pathway (AID 357; active = well fitted curve in either direction with a large enough effect, not every such curve was filed as active;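 note: ME-180 reporter cells stimulated with EGF at its EC50 level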); settings: ME-180 AP-1-bla reporter, EGF-induced, beta-lactamase ratio, 5 h; at 17.2 µM (top of the series) unless noted
# Method in brief: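 Titration-series screen for positive or negative modulators of EC50 EGF-induced signaling in ME-180 cells carrying an AP-1-driven beta-lactamase reporter. After 5 hours at 37 degrees Celsius, CCF4 460nm/530nm emission ratio gave %Activity; AC50 values derived.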
# [2] = molecular target: Cytochrome P450 1A2 (Homo sapiens) (UniProt P05177); assay: p450-cyp1a2 (AID 410; calls by dose curve)
# Sequence of Cytochrome P450 1A2 (Homo sapiens) (P05177 whole entry, looked up): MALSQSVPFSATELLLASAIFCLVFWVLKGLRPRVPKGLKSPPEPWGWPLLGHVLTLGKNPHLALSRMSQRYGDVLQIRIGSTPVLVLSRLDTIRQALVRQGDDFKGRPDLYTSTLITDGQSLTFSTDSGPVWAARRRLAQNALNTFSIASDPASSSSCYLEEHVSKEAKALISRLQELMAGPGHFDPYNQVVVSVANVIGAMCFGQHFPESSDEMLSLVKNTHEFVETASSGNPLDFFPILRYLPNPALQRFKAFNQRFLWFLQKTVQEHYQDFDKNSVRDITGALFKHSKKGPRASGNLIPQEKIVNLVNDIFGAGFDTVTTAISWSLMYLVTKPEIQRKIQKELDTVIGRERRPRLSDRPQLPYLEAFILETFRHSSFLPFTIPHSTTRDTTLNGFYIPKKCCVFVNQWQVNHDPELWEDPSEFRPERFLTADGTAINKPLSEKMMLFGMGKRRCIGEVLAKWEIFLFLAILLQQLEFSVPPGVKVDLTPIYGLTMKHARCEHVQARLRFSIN
# Method in brief: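 Luminescent readout of luciferin formed from Luciferin-ME by human CYP1A2; data normalized against complete inhibition by 57 uM furafylline. Enzyme 20nM, substrate 100uM at Km, 100mM KPO4 buffer, 60 min reaction at room temperature.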
# [3] = molecular target: Glucocorticoid receptor (Homo sapiens) (UniProt P04150); assay: GR-GFP Redistribution (AID 450;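 active = compounds whose dose series gives a full or clear partial fitted curve of increased nuclear translocation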; note: potency is the fitted concentration of half-maximal effect); settings: U2OS GR-GFP nuclear translocation, laser cytometry, 2 h
# Sequence of Glucocorticoid receptor (Homo sapiens) (P04150 whole entry, looked up, the tested form may be a part): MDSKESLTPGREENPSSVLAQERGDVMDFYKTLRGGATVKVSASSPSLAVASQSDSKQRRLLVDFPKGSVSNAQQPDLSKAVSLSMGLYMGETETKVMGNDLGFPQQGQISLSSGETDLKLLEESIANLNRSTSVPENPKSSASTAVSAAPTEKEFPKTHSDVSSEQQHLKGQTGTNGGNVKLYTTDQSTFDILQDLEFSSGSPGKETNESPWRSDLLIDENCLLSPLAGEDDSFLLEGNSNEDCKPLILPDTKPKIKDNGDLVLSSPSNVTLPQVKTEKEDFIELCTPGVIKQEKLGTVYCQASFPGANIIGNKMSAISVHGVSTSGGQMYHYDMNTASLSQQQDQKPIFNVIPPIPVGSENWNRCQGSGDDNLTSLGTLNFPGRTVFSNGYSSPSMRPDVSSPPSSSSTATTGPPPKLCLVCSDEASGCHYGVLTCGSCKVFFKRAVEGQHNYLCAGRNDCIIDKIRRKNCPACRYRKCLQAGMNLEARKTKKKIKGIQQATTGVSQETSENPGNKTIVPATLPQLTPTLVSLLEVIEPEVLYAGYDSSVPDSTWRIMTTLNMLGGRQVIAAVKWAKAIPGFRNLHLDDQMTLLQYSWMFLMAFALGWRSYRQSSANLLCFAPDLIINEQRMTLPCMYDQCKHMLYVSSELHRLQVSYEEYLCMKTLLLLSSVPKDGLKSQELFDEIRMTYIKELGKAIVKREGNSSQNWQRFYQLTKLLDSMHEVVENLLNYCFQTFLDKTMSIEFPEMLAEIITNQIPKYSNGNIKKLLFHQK
# [4] = molecular target: Glucocorticoid receptor (Homo sapiens) (UniProt P04150); assay: GR-EFC Redistribution (AID 451; calls by dose curve; note: potency is the fitted concentration of half-maximal effect); settings: CHO-K1 GR-EFC translocation, beta-gal luminescence, 2 h
# Method in brief: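 Translocation of GR-ED fusion to nuclear EA restores b-gal, read by luminescence after 1 h room-temperature detection. Engineered CHO-K1 biosensor cells, 1,000/well, exposed 2 h at 37 C to titrations up to 46 uM final.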
# [5] = molecular target: Mitogen-activated protein kinase 10 (Mus musculus) (UniProt Q61831); assay: JNK3 AlphaScreen Assay (AID 530; active = well fitted curve in either direction with a large enough effect, not every such curve was filed as active;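 note: kinase came from lysate of stimulated human HepG2 cells; signal reports phosphorylation of biotinylated GST-cJun 1-79 at Ser73 with 10 µM ATP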)
# Method in brief: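 Compound titrations were preincubated 15 minutes at room temperature with substrate, antibody and pre-activated JNK3-containing HepG2 lysate. Reactions were started with 10 uM ATP and stopped with EDTA-containing bead buffer for AlphaScreen detection.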
# [6] = molecular target: 3',5'-cyclic-AMP phosphodiesterase 4B (Homo sapiens) (UniProt Q07343); assay: qHTS Assay for Inhibitors of PDE-IV (AID 607; active = well fitted activation curve with a large enough effect in the main read-out, with a control signal flat, not every such curve was filed as active)
# Sequence of 3',5'-cyclic-AMP phosphodiesterase 4B (Homo sapiens) (Q07343 whole entry, looked up): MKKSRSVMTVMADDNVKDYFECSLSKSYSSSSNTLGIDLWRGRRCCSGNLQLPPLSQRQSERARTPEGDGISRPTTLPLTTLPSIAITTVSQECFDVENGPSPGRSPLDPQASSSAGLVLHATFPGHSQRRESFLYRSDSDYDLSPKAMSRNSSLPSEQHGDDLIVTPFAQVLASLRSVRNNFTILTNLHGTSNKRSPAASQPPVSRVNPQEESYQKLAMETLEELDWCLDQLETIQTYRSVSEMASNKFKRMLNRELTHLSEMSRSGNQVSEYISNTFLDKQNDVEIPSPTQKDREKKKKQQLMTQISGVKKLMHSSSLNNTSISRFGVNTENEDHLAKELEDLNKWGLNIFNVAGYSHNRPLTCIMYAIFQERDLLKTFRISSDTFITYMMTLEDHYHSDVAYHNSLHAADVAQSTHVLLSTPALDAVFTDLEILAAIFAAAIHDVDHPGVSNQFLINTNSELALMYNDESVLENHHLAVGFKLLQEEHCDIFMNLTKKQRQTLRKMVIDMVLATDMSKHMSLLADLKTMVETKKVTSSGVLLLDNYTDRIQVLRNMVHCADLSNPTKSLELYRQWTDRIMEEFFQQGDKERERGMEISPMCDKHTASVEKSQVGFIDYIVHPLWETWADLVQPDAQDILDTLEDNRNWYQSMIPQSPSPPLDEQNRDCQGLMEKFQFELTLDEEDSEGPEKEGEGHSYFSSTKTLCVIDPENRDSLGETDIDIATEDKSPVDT
# Method in brief: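 The readout is membrane depolarisation from a cAMP-sensing CNG channel, detected with a potential dye at ex 535/em 590. Cells were HEK293-derived (endogenous PDE-IV) at 1000 cells/well, titrated up to 22.9 uM final.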
# [7] = molecular target: Guanine nucleotide-binding protein G(i) subunit alpha-1 (Homo sapiens) (UniProt P63096); assay: qHTS Assay for Inhibitors of RGS12 GoLoco Motif Activity (Green Fluorophore) (AID 879);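 note: negative values mean loss of peptide binding seen as reduced polarization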
# Sequence of Guanine nucleotide-binding protein G(i) subunit alpha-1 (Homo sapiens) (P63096 whole entry, looked up): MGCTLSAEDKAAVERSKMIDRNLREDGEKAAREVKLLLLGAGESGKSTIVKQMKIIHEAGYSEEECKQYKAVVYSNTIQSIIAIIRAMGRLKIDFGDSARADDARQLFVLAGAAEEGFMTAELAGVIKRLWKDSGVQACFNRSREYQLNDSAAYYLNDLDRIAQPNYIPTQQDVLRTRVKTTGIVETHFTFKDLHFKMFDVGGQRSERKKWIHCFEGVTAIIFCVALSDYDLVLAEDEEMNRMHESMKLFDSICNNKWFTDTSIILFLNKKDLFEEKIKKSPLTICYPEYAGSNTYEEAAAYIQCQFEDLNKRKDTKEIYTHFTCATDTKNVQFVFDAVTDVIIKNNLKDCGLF
# Method in brief: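 Fluorescence polarization assay: 50 nM Gαi1 with 10 nM FITC-labeled RGS12 GoLoco peptide in 10 mM Tris pH 7.5, 150 mM NaCl, 0.1 mM GDP, 0.05% NP40, 10 min at room temperature with compound.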
# [8] = qHTS Assay for Identification of Small Molecule Antagonists for NFkB Signaling Pathway (AID 895; active = well fitted inhibition curve with a large enough effect in the signal ratio, with a control signal flat, not every such curve was filed as active; the % refers to the signal ratio; note: potency is the fitted concentration of half-maximal effect)
# Method in brief: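 Beta-lactamase reporter read-out (460 and 530 nm emission ratio, 405 nm excitation, 2 hrs substrate loading RT) after 5 hr stimulation with 10 pM TNF alpha in compound-treated NFkB-bla ME-180 cells in low-serum medium.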
# [9] = qHTS Assay for Identification of Small Molecule Agonists for Thrombopoietin (TPO) Signaling Pathway (AID 917)
# Method in brief: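 Murine Ba/F3 cells stably expressing human TPO receptor and a Glycoprotein IIb promoter–luciferase reporter were IL-3-starved overnight, then treated with compounds plus TPO (26 pM final, its EC50) for 24 hrs at 37 C; luminescence was read.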
# [10] = molecular target: Muscarinic acetylcholine receptor M1 (Rattus norvegicus) (UniProt P08482); assay: qHTS Assay for Antagonists of Acetylcholine Muscarinic M1 Receptor: Kinetic Measurement of Intracellular Calcium Response (AID 943); note: potency is the fitted concentration of half-maximal effect; nearly all actives have a fitted effect of over 75% in size
# Sequence of Muscarinic acetylcholine receptor M1 (Rattus norvegicus) (P08482 whole entry, looked up): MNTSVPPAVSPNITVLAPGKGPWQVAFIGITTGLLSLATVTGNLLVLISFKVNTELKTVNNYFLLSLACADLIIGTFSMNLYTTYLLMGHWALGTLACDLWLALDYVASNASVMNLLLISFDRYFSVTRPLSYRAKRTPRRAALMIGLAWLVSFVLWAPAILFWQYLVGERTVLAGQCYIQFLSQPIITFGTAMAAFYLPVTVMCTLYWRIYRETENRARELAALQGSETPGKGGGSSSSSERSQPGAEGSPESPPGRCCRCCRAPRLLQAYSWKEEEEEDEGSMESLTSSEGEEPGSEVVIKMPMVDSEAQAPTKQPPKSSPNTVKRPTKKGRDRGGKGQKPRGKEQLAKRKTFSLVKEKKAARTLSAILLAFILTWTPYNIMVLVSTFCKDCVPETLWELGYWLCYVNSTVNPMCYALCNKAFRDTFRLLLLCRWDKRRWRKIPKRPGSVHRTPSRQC
# Method in brief: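 Rat M1-CHO cells, 2000/well, overnight → Fluo-4 no-wash dye with probenecid, 1 h 37C → compound 10 min, room temp → basal read 6 s → carbachol EC80 (100 nM) → 4 min kinetic read; peak/basal.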
# [11] = molecular target: Pyruvate kinase PKM (Homo sapiens) (UniProt P14618); assay: qHTS Assay for Activators of Human Muscle Pyruvate Kinase (AID 954; active = well fitted curve in the direction sought with a large enough effect, not every such curve was filed as active)
# Sequence of Pyruvate kinase PKM (Homo sapiens) (P14618 whole entry, looked up): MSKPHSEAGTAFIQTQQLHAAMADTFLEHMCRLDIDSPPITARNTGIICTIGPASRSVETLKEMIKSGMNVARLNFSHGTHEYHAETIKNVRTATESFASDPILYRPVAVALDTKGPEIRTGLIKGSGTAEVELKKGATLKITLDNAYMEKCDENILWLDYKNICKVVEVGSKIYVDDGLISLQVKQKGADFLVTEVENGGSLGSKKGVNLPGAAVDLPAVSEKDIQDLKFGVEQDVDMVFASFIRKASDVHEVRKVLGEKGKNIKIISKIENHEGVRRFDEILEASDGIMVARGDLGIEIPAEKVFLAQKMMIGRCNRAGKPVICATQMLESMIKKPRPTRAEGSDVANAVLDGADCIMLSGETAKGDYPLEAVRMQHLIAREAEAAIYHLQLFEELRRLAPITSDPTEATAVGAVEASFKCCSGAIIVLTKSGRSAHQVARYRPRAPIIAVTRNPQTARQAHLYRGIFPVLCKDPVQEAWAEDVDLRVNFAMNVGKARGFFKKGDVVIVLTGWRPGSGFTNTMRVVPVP
# Method in brief: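 Reaction: 0.1 nM purified PKM2 with 0.5 mM phosphoenolpyruvate and 0.1 mM ADP, room temperature, 1 h. Readout: luciferase-based ATP luminescence after stop reagent. Activators judged against a 0.3 nM enzyme column.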
# [12] = molecular target: Alpha-galactosidase (Coffea arabica) (UniProt Q42656); assay: Counterscreen for Glucocerebrosidase Inhibitors: qHTS Assay for Coffee Bean alpha-Galactosidase at pH 4.5 (AID 957)
# Sequence of Alpha-galactosidase (Coffea arabica) (Q42656 whole entry, looked up): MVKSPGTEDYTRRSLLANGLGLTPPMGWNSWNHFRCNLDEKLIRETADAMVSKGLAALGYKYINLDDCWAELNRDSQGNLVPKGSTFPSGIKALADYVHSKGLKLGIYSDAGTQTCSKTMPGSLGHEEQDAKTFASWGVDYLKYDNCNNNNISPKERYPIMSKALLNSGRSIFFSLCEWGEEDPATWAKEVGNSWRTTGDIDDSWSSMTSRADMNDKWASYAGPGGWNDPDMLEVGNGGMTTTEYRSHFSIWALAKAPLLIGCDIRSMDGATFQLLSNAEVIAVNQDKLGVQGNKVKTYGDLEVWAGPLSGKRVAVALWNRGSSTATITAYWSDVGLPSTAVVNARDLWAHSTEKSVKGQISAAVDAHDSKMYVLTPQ
# Method in brief: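 Coffee bean alpha-galactosidase 2 nM, substrate 4-MU-alpha-Gal 80 uM, pH 4.5 citrate/Tween-20, 20 min RT. Cpd titration 0.7 nM–77 uM. Stop pH 10, fluorescence 365/440 nm; Hill-equation AC50.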
# [13] = molecular target: Alpha-galactosidase A (Homo sapiens) (UniProt P06280); assay: Counterscreen for Glucocerebrosidase Inhibitors: qHTS Assay for Human alpha-Galactosidase at pH 4.5 (AID 992)
# Sequence of Alpha-galactosidase A (Homo sapiens) (P06280 whole entry, looked up): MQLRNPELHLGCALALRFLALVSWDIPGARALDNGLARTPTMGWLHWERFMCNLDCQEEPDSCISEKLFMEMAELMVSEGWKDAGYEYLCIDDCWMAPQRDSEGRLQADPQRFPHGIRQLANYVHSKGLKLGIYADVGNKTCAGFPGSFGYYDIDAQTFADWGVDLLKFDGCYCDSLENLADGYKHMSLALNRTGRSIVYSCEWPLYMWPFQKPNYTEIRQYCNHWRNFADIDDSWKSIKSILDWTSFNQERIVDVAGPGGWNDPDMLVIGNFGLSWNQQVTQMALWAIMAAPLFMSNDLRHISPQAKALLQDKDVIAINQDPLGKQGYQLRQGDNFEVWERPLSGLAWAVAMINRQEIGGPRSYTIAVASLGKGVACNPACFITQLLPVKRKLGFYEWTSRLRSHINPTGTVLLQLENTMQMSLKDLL
# Method in brief: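 Concentration-response curves (0.7 nM to 77 uM final) were modeled with the Hill equation to give AC50. Reactions: 2 nM enzyme, 80 uM fluorogenic alpha-galactoside, pH 4.5 citric acid buffer, 20 min, room temperature.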
# [14] = molecular target: alpha-glucosidase (Oryza sativa, rice) (UniProt Q653V4); assay: Counterscreen for Glucocerebrosidase Inhibitors: qHTS Assay for Rice alpha-Glucosidase at pH 5.0 (AID 997)
# Method in brief: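 Rice alpha-glucosidase (4 nM final) with 400 uM 4-methylumbelliferyl-alpha-D-glucopyranoside in citrate buffer pH 5.0, 20 min at room temperature, stopped at pH 10; fluorescence 365/440 nm, compounds 0.7 nM–77 uM, AC50 from Hill fits.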
# [15] = molecular target: Alpha-galactosidase (Coffea arabica) (UniProt Q42656); assay: Counterscreen for Glucocerebrosidase Inhibitors: qHTS Assay for Coffee Bean alpha-Galactosidase at pH 5.9 (AID 998)
# Method in brief: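 Compounds were titrated from 0.7 nM to 77 uM against green coffee bean alpha-galactosidase (2 nM) using 80 uM fluorogenic 4-methylumbelliferyl substrate. After 20 min at room temperature, reactions were stopped at pH 10 and read by fluorescence.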
# [16] = Stat Signaling Pathway (AID 446; active = well fitted curve in either direction with a large enough effect, not every such curve was filed as active;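 note: ME-180 cervical cancer cells given 40 pM IL-6 alongside compound; SIE-controlled beta-lactamase reporter measured as 460/530 nm FRET emission ratio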)
# Method in brief: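 Screening format detects activators and inhibitors alike: ME-180 SIE-bla cells stimulated at 40 pM IL-6 for 5 hrs with compound, then dual-emission beta-lactamase read at 405 nm excitation.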
# [17] = molecular target: Cytochrome P450 2C9 (Homo sapiens) (UniProt P11712); assay: qHTS Assay for Inhibitors and Substrates of Cytochrome P450 2C9 (AID 883); note: nearly all actives have a fitted effect of over 60% in size
# Method in brief: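 Luminescent read-out of deoxyluciferin hydroxylation, normalized to 57uM sulphaphenazole (AC100). Reaction: 10nM enzyme, 100uM Luciferin-H (equal to KM), 25mM KPO4, 10 min compound preincubation, then 60 min with NADPH regeneration, both at 37C.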
# [18] = molecular target: Cytochrome P450 2C19 (Homo sapiens) (UniProt P33261); assay: qHTS Assay for Inhibitors and Substrates of Cytochrome P450 2C19 (AID 899); note: potency is the fitted concentration of half-maximal effect; nearly all actives have a fitted effect of over 60% in size
# Sequence of Cytochrome P450 2C19 (Homo sapiens) (P33261 whole entry, looked up): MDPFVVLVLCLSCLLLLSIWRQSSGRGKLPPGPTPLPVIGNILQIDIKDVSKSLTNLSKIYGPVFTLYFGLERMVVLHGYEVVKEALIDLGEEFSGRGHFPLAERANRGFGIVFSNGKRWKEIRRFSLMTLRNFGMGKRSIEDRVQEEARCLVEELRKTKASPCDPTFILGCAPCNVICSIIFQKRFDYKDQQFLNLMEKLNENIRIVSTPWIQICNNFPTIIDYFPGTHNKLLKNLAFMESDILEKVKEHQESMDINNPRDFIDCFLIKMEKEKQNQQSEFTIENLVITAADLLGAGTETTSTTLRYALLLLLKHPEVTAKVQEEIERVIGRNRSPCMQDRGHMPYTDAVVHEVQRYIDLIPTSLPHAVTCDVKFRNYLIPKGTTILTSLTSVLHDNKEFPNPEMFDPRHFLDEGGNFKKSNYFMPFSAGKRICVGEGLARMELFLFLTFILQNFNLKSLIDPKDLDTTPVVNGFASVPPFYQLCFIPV
# Method in brief: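 Luminescence readout of luciferin formed from 10uM Luciferin-H EGE (KM level) by 5 nM CYP2C19 in 50mM KPO4. 60 min NADPH-driven reaction at 37C after 10 min compound preincubation; data scaled to 57uM ketoconazole inhibition.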
# [19] = NFAT Signaling Pathway (AID 444; active = well fitted curve in either direction with a large enough effect, not every such curve was filed as active;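 note: carbachol stimulus at about its EC50 of 1 µM final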); settings: Jurkat NFAT-bla M1, carbachol, beta-lactamase ratio, 5 h; at 17.2 µM (top of the series) unless noted
# Method in brief: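 Read-out: CCF4 FRET ratio (460 nm/530 nm) after 1 h RT dye loading, used for %activity and AC50 from titration series. Cells: Jurkat NFAT-β-lactamase/M1 line, treated with compound plus 1 uM carbachol for 5 h, 37 °C.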
# [20] = molecular target: Muscarinic acetylcholine receptor M1 (Rattus norvegicus) (UniProt P08482); assay: qHTS Assay for Antagonists of Acetylcholine Muscarinic M1 Receptor: Measurement of IP-One Response (AID 944); note: potency is the fitted concentration of half-maximal effect; nearly all actives have a fitted effect of over 75% in size
# Method in brief: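 M1-CHO (rat), 2000 cells/well, overnight recovery; cpd 10 min; carbachol EC80 (200 nM), 30 min, HEPES buffer + 50 mM LiCl pH 7.4; IP-One HTRF, Ex 337, Em 620/665 nm.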
smiles,measurement,setting,value
C=CCN1C[C@@H](C)N([C@H](c2ccc(C(=O)N(CC)CC)cc2)c2cccc(OC)c2)C[C@H]1C,"activity change, negative = inhibition",[1],-9.21% [at 38 µM]
same,Potency,[2],inactive
same,Potency,[3],> 46 µM
same,Potency,[4],> 46 µM
same,outcome,[5],inactive
same,outcome,[6],inactive
same,Potency,[7],inactive
same,Potency,[8],5.01 µM (active)
same,outcome,[9],inactive
same,Potency,[10],14.1 µM (active)
same,outcome,[11],inactive
same,outcome,[12],inactive
same,outcome,[13],inactive
same,outcome,[14],inactive
same,outcome,[15],inactive
O=C(CCCN1CCC2(CC1)C(=O)N(CCc1ccc(N=C=S)cc1)CN2c1ccccc1)c1ccc(F)cc1,"activity change, negative = inhibition",[1],-2.99% [at 38 µM]
same,Potency,[2],inactive
same,outcome,[16],inactive
same,Potency,[3],> 46 µM
same,Potency,[4],> 46 µM
same,outcome,[5],inactive
same,outcome,[6],inactive
same,Potency,[17],inactive
same,Potency,[18],3.16 µM (active)
CC(C)(C)NC[C@H](O)c1ccccc1Cl,"activity change, negative = inhibition",[1],-8.82% [at 38 µM]
same,Potency,[2],inactive
same,"activity change, negative = inhibition",[19],-15.3% [at 38 µM]
same,outcome,[16],inactive
same,Potency,[3],> 46 µM
same,Potency,[4],> 46 µM
same,outcome,[6],inactive
same,Potency,[7],inactive
same,outcome,[9],inactive
same,outcome,[11],inactive
same,outcome,[12],inactive
same,outcome,[13],inactive
same,outcome,[14],inactive
same,outcome,[15],inactive
CC1(C)[C@@H]2CC[C@]1(C)CN(CCC[N+](C)(C)C)C2,"activity change, negative = inhibition",[1],-4.07% [at 7.69 µM]
same,"activity change, negative = inhibition",[2],-6.8% [at 2.29 µM]
same,"activity change, negative = inhibition",[19],-12.6% [at 7.69 µM]
same,Potency,[3],> 46 µM
same,Potency,[4],> 9.22 µM
same,"activity change, negative = inhibition",[5],0.443% [at 11.4 µM]
same,outcome,[6],inactive
COc1cccc(-n2c(C)nc3ccccc3c2=O)c1,"activity change, negative = inhibition",[1],10.2%
same,"activity change, negative = inhibition",[19],3.48%
same,outcome,[16],inactive
same,Potency,[3],> 20.6 µM
CCCN1CCC[C@H](c2cccc(C#N)c2)C1,"activity change, negative = inhibition",[1],7.99% [at 38 µM]
same,Potency,[2],inactive
same,outcome,[16],inactive
same,Potency,[3],> 46 µM
same,outcome,[5],inactive
same,outcome,[6],inactive
same,Potency,[7],inactive
same,outcome,[9],inactive
same,Potency,[20],11.2 µM (active)
same,outcome,[11],inactive
same,outcome,[12],inactive
same,outcome,[13],inactive
same,outcome,[14],inactive
same,outcome,[15],inactive
Nc1ccc(C2(c3ccc(N)cc3)CN3CCC2CC3)cc1,"activity change, negative = inhibition",[1],7.52%
same,"activity change, negative = inhibition",[19],-2.19%
same,outcome,[16],inactive
same,Potency,[3],> 20.6 µM
